Data: PubChem BioAssay (NCATS)
Results filed as inconclusive are left out. A call without a number means that no potency is given here. A number with no mark means an inactive call. Active and inactive are the calls of the source. Calls come from the whole dose curve; as a rule, active = well fitted curve in the direction sought with a large enough effect; inconclusive = small, poorly fitted or top-dose-only effect, or another doubt; inactive = no such curve, though single readings can be large; an effect the other way counts as inactive or inconclusive.

Assays:
[1] = biological target: Rap guanine nucleotide exchange factor 3 (Homo sapiens) (UniProt O95398); assay: Confirmatory qHTS for antagonist of cAMP-regulated guanine nucleotide exchange factor 3 (EPAC1) (AID 1645880); note: nearly all actives have a fitted effect of over 55% in size; note: potency is the fitted concentration of half-maximal effect
Chain of Rap guanine nucleotide exchange factor 3 (Homo sapiens) (O95398 whole entry, looked up): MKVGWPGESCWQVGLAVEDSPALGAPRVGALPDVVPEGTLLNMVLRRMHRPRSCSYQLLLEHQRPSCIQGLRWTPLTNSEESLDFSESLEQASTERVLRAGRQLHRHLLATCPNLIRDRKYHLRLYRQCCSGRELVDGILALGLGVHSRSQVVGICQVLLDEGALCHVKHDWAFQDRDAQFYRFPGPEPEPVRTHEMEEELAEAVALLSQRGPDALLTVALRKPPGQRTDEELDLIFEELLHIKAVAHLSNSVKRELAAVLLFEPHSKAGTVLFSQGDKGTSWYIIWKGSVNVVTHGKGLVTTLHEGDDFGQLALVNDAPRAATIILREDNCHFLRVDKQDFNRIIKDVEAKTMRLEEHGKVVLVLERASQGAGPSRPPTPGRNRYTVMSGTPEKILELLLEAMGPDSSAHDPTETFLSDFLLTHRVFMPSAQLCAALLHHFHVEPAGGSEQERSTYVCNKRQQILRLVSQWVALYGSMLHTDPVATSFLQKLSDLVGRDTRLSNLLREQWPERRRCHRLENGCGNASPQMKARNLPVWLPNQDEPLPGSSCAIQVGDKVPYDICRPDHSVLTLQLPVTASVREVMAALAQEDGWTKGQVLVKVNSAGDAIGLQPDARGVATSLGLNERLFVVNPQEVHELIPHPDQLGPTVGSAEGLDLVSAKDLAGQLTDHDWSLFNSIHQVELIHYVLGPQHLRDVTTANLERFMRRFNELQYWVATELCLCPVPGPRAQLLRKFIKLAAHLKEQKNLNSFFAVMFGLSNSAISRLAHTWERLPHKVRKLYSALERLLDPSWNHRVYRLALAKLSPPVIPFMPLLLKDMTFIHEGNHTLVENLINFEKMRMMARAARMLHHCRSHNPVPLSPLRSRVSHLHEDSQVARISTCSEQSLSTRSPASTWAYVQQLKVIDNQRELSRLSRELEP
Outline: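 Nucleotide exchange uses 100 nM EPAC1, 250 nM RAP1B-BODIPY-GDP and 50 uM GDP, with compounds in a concentration-titration series. After 5 min at room temperature, fluorescence (480 nm ex/540 nm em) is read every 5 min for 30 min. Data are normalized to control ATA and DMSO.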

[2] = biological target: Rap guanine nucleotide exchange factor 3 (Homo sapiens) (UniProt O95398); assay: Confirmatory qHTS for agonist of cAMP-regulated guanine nucleotide exchange factor 3 (EPAC1) (AID 1645881);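 note: EPAC1 catalysed release of BODIPY-GDP from Rap1B seen as fluorescence loss; nearly all actives have a fitted effect of over 75% in size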
[3] = biological target: Rap guanine nucleotide exchange factor 4 (Homo sapiens) (UniProt Q8WZA2); assay: Confirmatory qHTS for agonist of cAMP-regulated guanine nucleotide exchange factor 4 (EPAC2) (AID 1645884);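 note: nucleotide exchange releases bodipy-GDP from Rap1 and this lowers its fluorescence; nearly all actives have a fitted effect of over 65% in size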
Chain of Rap guanine nucleotide exchange factor 4 (Homo sapiens) (Q8WZA2 whole entry, looked up): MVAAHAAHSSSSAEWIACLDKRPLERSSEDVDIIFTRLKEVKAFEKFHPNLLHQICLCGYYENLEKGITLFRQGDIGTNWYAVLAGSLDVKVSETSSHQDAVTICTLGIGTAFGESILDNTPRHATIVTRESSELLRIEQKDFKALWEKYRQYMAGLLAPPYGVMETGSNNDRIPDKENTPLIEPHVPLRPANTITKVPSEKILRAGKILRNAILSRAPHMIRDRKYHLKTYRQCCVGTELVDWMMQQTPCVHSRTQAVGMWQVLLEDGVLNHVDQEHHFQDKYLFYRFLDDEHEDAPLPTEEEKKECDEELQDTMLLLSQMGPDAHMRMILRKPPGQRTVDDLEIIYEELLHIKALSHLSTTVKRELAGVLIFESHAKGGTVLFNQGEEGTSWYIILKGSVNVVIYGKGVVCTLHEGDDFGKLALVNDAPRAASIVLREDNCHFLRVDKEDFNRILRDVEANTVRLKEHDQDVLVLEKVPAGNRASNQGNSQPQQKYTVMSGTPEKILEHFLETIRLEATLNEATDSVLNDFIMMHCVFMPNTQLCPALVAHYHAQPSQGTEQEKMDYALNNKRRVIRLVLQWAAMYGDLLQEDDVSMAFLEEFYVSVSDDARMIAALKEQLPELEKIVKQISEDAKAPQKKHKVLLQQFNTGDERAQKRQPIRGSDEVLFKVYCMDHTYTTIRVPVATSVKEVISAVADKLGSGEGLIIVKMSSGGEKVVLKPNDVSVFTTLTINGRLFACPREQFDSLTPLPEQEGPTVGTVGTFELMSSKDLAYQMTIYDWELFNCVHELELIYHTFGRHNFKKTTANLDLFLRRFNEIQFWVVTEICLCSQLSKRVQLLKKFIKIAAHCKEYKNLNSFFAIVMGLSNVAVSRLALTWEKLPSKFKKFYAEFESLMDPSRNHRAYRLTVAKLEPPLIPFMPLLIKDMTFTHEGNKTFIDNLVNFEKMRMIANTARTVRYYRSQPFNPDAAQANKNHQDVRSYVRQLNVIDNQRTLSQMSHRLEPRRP

[4] = biological target: Rap guanine nucleotide exchange factor 4 (Homo sapiens) (UniProt Q8WZA2); assay: Confirmatory qHTS for antagonist of cAMP-regulated guanine nucleotide exchange factor 4 (EPAC2) (AID 1645885); note: nearly all actives have a fitted effect of over 25% in size
[5] = biological target: Rap guanine nucleotide exchange factor 3 (Homo sapiens) (UniProt O95398); assay: Counterscreen qHTS for agonist of cAMP-regulated guanine nucleotide exchange factor 3 (EPAC1) (AID 1645889); note: nearly all actives have a fitted effect of over 40% in size
Outline: (§1)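 Measured: fluorescence of BODIPY-GDP bound to Rap1B, which falls as exchange proceeds. Conditions include 50 uM competing GDP, 5 and 30 min reads, and a later cAMP challenge for antagonist detection.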

[6] = biological target: Rap guanine nucleotide exchange factor 3 (Homo sapiens) (UniProt O95398); assay: Counterscreen qHTS for antagonist of cAMP-regulated guanine nucleotide exchange factor 3 (EPAC1) (AID 1645888);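 note: fluorescence loss as bound BODIPY-GDP is released from Rap1B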
Outline: as §1

SMILES: c1ccc(-c2nc(C3CCCCC3)c3ccccc3n2)cc1
- Potency [1]: inactive
- Potency [2]: inactive
- activation [3]: 3.01% [at 17.1 µM, percent relative to cAMP agonist control]
- Potency [4]: inactive
- activation [5]: 34% [at 30.8 µM]

SMILES: CC(=O)N(/N=C1/C(=O)Nc2ccccc21)c1ccccc1
- Potency [1]: 67.5 µM (active)
- Potency [2]: inactive
- Potency [3]: inactive
- Potency [6]: inactive

SMILES: O=S1(=O)CCN2C(Cc3ccc(SC(F)F)cc3)=CSC2=N1
- Potency [1]: inactive
- Potency [2]: inactive
- Potency [3]: inactive
- Potency [4]: inactive
- Potency [5]: inactive
